Experimental data reported in PubChem BioAssay (NCI).
About 83,000 compounds went through this panel and 20% of them were active in at least one assay; those are over-represented in the sample as a whole.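 Growth was measured after 48 h exposure to one concentration of compound in 96-well plates. Values under 10 count as active.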 A number with no mark means an inactive call. Calls of active or inactive are those of the source.

Tests used:
Assay in all cases: NCI-60 one-dose screen, 48 h (100 = growth as untreated, 0 = no growth, -100 = all killed)
Details in all cases: 10 µM unless noted
[1] = system: NCI-H23 lung
[2] = system: NCI-H226 lung
[3] = system: NCI-H322M lung
[4] = system: HOP-62 NSCLC
[5] = system: NCI-H460 lung
[6] = system: HOP-92 NSCLC
[7] = system: NCI-H522 lung
[8] = system: A549/ATCC NSCLC
[9] = system: 786-0 renal
[10] = system: COLO 205 colon
[11] = system: DU-145 prostate
[12] = system: K-562 leukemia
[13] = system: MALME-3M melanoma
[14] = system: MDA-MB-231 breast
[15] = system: RXF 393 renal
[16] = system: SF-268 CNS
[17] = system: SF-295 CNS
[18] = system: SF-539 CNS
[19] = system: UACC-257 melanoma
[20] = system: M14 melanoma

| Compound | growth [1] | growth [2] | growth [3] | growth [4] | growth [5] | growth [6] | growth [7] | growth [8] | growth [9] | growth [10] | growth [11] | growth [12] | growth [13] | growth [14] | growth [15] | growth [16] | growth [17] | growth [18] | growth [19] | growth [20] |
| --- | --- | --- | --- | --- | --- | --- | --- | --- | --- | --- | --- | --- | --- | --- | --- | --- | --- | --- | --- | --- |
| N#Cc1nc(-c2ccccc2)oc1S(=O)(=O)N1CCN(c2ccc(F)cc2)CC1 | 80.8% | 85.7% | 91.6% | 112% | 102% | 76% | 2.64% (active) | 101% | 64.9% | 33.6% | 98.8% | 3.68% (active) | 51.8% | 83.8% | 89.8% | 88.8% | 105% | 101% | 86.8% | 53.5% |
| Oc1c(CN2CCCC2)cc(CSCc2ccccc2)c2cccnc12 | 11.8% | -4.43% (active) | -0.478% (active) | 4.78% (active) | 2.01% (active) | 14.5% | 12.9% | 9.29% (active) | 6.65% (active) | 51% | 22.6% | 11% | -2.43% (active) | 26.4% | 31.3% | 11.9% | 5.5% (active) | -26.2% (active) | -16.7% (active) | -3.2% (active) |
| COc1ccc(C2=CN3CC=CC3CC2=O)cc1 (stereo not given) | 97.8% | 98% | 108% | 91.1% | 106% | 107% | 85.2% | 87.4% | 88.8% | 102% | 98.9% | 98.4% | 81.6% | 105% | 110% | 98.2% | 93.3% | 95% | 92.9% | 106% |
| Cc1ccc(S(=O)(=O)c2nc(-c3ccccc3)oc2Sc2nc3ccccc3s2)cc1 | 20.9% | 48.6% | 94% | 97.1% | 68.1% | 73.9% | 54.1% | 101% | 35.3% | 102% | 100% | 42.9% | 66.4% | 75.3% | 77.3% | 58.3% | 92.1% | 93.3% | 101% | 13.4% |
| CCOC(=O)C1=C(C)/C(=C\c2[nH]c(C)c(C(=O)OCC)c2C)N=C1C | 80.2% | 94.3% | 93.5% | 83.2% | 102% | 103% | 75.4% | 86.7% | 98.9% | 85.2% | 96.2% | 106% | 94.6% | 82.8% | 101% | 79.1% | 96.9% | 101% | 88.9% | 95.9% |
| N#CSc1c[nH]c2cccc(/C=C/C(=O)/C=C(O)/C=C/c3cccc4[nH]cc(SC#N)c34)c12 | -36.8% (active) | -73.1% (active) | -47.5% (active) | -32.6% (active) | -22.9% (active) | -72% (active) | -68.2% (active) | -69.7% (active) | -60.3% (active) | -77.7% (active) | -78.7% (active) | -12.9% (active) | -82.3% (active) | -78.3% (active) | -62.9% (active) | -31.9% (active) | -87.7% (active) | -68.5% (active) | -27.4% (active) | -59.7% (active) |
| CNC(=O)c1cc(Oc2cccc3nc(NC(=O)Nc4cc(C(F)(F)F)ccc4Cl)ccc23)ccn1 | 80% | 99.1% | 101% | 95.2% | 101% | 115% | 94% | 90% | 68.8% | 67.5% | 78.6% | 80.9% | 69.2% | 49.1% | 73.7% | 74.9% | 106% | 32.6% | 98.3% | 95.1% |
| C[n+]1ccc(CCc2c[nH]c3ccccc23)cc1 | 102% | 109% | 93.4% | 69.3% | 107% | 93.9% | 81.4% | 66.2% | 100% | 96.8% | 111% | 102% | 76.1% | 92.7% | 118% | 94.4% | 94.5% | 95.7% | 104% | 95.1% |
